The results in this text go back to PubChem BioAssay.

Structures are written as SMILES. Active and inactive are the calls of the source. Unless noted, no rule for the calls is given here.

Assay [1] relates to Wnt5a (protein binding on small-molecule microarray). The assay is described as follows: Wnt5a binders on small-molecule microarray, primary screen, biophysical, 635/667 nm fluorescence (AID 1142).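 Also: fluorescence read at 667 nm with signal to noise per printed feature.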 The following applies: 635 nm fluorescence, higher = more signal.
Assay [2] is described as follows: cell viability in Huh7 cells, primary screen, cytotoxicity control for HCV replication inhibitor project, CellTiter-Glo luminescence, basal, 48 h (AID 1143).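 Also: Huh7 hepatoma cells carrying a hepatitis C replication reporter with no stimulus; test concentration not given here.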 The following applies: Huh7 HCV replicon, higher = more signal, called active from +8 up or from −8 down.
The nature of assay [3]: P. aeruginosa biofilm formation inhibitors, primary screen, PAO1 strain, BacTiter-Glo luminescence, LB-PBS (AID 1144). The note with it: 12 h, higher = more signal.
Assay [4] is described as follows: CREB reporter modulators without forskolin, primary screen, cell-based, PC12, CRE-LacZ reporter, unstimulated (AID 1145). The note with it: no forskolin, luminescence, 4.5 h, higher = more signal, called active from +8 up or from −8 down.
Assay [5] in a line: CREB reporter modulators under forskolin, primary screen, cell-based, PC12, CRE-LacZ reporter, forskolin-stimulated (AID 1146).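 Also: PC12 cells with 6xCRE LacZ reporter stimulated by forskolin 10 µM; beta-galactosidase reporter signal reflecting CREB driven transcription.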 The note with it: luminescence, 4.5 h, higher = more signal, called active from +8 up or from −8 down.
The target of assay [6] is Streptavidin (Streptomyces avidinii) (UniProt P22629). In words: streptavidin binders on small-molecule microarray, primary screen, artefact control for SMM compound annotation, biophysical, 635/667 nm fluorescence (AID 1147).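 Also: signal reflects streptavidin binding to arrayed compounds as a control protein.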 The note with it: streptavidin binding, higher = more signal.
Assay [7] in a line: small-molecule binders of probe aInhba, primary screen, biochemical, small-molecule microarray, 635/667 nm fluorescence (AID 1148).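 Also: score merges 667nm spot fluorescence with signal-to-noise for antibody binding to printed compounds.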 The note with it: higher = more signal.
For assay [8], the target named is Torsin-1A (Homo sapiens) (UniProt O14656). The assay is described as follows: torsin A binders from cell lysate, primary screen, small-molecule microarray, wild-type, 635/667 nm (AID 1149). The following applies: COS7 hTOR1A-WT lysate, 635 nm fluorescence, higher = more signal.
Assay [9] has the same target. The assay is described as follows: small-molecule binders of mutant TOR1A in lysate, primary screen, cell lysate, small-molecule microarray, COS7 lysate, 635/667 nm fluorescence (AID 1150).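 Also: score pools 667 nm emission and signal to noise measuring lysate protein binding.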 The following applies: COS7 hTOR1A mutant lysate, 635 nm fluorescence, higher = more signal.
Assay [10] has as its system Sonic hedgehog protein (Shh). In words: small-molecule binders of Shh protein, primary screen, biochemical, small-molecule microarray, 635/667 nm fluorescence (AID 1151).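 Also: Shh protein binding to compounds spotted on small-molecule microarray slides; score combines spot fluorescence intensity with signal-to-noise across triplicate slides.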 The following applies: small-molecule microarray binding, 635 nm fluorescence; higher = more signal.
A short description of assay [11]: E. coli DRC41 culture turbidity changes, primary screen, E. coli filamentation inducer project, strain DRC41, OD650, 48 h (AID 1152).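 Also: E. coli MC1000 strain DRC41 lacking acrAB efflux pump and sulA.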 The following applies: E. coli DRC41 (acrAB sulA), higher = more signal, called active from +8 up or from −8 down.
A short description of assay [12]: small-molecule binders of probe aLefty1, primary screen, biochemical, small-molecule microarray, 635/667 nm fluorescence (AID 1153).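 Also: score merges spot fluorescence with signal-to-noise ratio from the scanned slide images.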 The following applies: higher = more signal.
A short description of assay [13]: PSAC antagonists in infected red cells, primary screen, cell-based, P. falciparum Indochina, OD700, 1 h (AID 1154). The following applies: P. falciparum Indochina infected RBC osmotic lysis, higher = more signal, called active from +8 up or from −8 down.
A short description of assay [14]: PSAC antagonists in infected red cells, primary screen, cell-based, P. falciparum Indochina, OD700, 2 h (AID 1155).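 Also: lysis reports solute entry through the parasite surface anion channel PSAC; channel blockers reduce lysis of infected cells.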 The following applies: P. falciparum Indochina infected erythrocytes, osmotic lysis OD700; higher = more signal, called active from +8 up or from −8 down.
The nature of assay [15]: osmotic lysis modulators in infected erythrocytes, primary screen, PSAC antagonist project, cell-based, P. falciparum Indochina, OD700, 3 h (AID 1156). The note with it: higher = more signal, called active from +8 up or from −8 down.
Assay [16] is described as follows: PSAC antagonists in infected red cells, primary screen, cell-based, P. falciparum Indochina, OD700, 18 h (AID 1157). The following applies: P. falciparum Indochina infected erythrocytes, osmotic lysis OD700, 18 h; higher = more signal, called active from +8 up or from −8 down.
Assay [17] can be described thus: modulators of S6 phosphorylation in cells, primary screen, cell-based, A549, cytoblot, luminescence, serum-stimulated (AID 1158).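 Also: serum-stimulated A549 lung adenocarcinoma cells; signal is phosphorylated S6 detected by cytoblot immunostaining with HRP secondary.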 The following applies: A549 phospho-S6 cytoblot, 5 h, higher = more signal.
Assay [18] addresses NADPH oxidase 2 (Homo sapiens) (UniProt P04839). In words: NOX2-dependent H2O2 signal modulators, primary screen, NOX inhibitor project, cell-based, HEK293-NOX2, PMA-stimulated, Amplex Red fluorescence (AID 1159). Also: test concentration not given here. The note with it: 45 min, higher = more signal, called active from +8 up or from −8 down.
Assay [19] has as its target NADPH oxidase 4 (Homo sapiens) (UniProt Q9NPH5). The assay is described as follows: NOX4-dependent H2O2 signal modulators, primary screen, NOX inhibitor project, cell-based, HEK293-NOX4, tetracycline-induced, Amplex Red fluorescence (AID 1160). The following applies: 45 min, higher = more signal, called active from +8 up or from −8 down.
Assay [20] addresses NADPH oxidase 5 (Homo sapiens) (UniProt Q96PH1). The assay is described as follows: NOX5-dependent H2O2 signal modulators, primary screen, NOX inhibitor project, cell-based, HEK293-NOX5, Amplex Red fluorescence (AID 1161). The note with it: HEK293-NOX5, ionomycin, 45 min, higher = more signal.

Sequence of Torsin-1A (Homo sapiens) (O14656 whole entry, looked up): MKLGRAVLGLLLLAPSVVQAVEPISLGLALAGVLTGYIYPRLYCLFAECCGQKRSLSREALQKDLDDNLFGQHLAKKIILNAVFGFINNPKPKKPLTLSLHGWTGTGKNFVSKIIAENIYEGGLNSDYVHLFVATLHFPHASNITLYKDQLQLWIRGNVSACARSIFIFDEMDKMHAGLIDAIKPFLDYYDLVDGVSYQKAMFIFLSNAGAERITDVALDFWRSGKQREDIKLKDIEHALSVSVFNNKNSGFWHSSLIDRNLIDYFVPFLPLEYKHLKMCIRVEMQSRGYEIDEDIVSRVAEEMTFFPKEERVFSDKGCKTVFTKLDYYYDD
Sequence of NADPH oxidase 5 (Homo sapiens) (Q96PH1 whole entry, looked up): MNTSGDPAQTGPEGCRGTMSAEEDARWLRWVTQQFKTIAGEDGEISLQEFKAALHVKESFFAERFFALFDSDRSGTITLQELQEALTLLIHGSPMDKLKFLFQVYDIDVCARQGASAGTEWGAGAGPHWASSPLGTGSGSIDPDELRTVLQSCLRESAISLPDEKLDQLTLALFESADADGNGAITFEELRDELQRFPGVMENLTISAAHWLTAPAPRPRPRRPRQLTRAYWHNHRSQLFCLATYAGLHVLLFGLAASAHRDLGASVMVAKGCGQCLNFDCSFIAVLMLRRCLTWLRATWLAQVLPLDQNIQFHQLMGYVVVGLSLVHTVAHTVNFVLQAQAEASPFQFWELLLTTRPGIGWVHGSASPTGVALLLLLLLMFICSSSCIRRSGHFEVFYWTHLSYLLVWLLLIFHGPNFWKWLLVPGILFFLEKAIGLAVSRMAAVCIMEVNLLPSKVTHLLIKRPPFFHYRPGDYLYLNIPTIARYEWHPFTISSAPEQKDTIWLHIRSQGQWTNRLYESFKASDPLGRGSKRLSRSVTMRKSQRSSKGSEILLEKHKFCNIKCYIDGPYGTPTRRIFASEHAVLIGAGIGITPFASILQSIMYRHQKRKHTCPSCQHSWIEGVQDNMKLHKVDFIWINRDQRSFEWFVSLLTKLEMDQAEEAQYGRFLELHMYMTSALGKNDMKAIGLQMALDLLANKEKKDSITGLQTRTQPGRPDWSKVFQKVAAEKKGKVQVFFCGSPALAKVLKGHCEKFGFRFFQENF
Sequence of Streptavidin (Streptomyces avidinii) (P22629 whole entry, looked up): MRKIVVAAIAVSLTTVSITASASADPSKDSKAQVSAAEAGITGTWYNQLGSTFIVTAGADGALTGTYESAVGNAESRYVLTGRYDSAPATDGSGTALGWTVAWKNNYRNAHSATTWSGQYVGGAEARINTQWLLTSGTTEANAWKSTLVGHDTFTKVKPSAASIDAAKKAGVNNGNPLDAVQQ
Sequence of NADPH oxidase 2 (Homo sapiens) (P04839 whole entry, looked up): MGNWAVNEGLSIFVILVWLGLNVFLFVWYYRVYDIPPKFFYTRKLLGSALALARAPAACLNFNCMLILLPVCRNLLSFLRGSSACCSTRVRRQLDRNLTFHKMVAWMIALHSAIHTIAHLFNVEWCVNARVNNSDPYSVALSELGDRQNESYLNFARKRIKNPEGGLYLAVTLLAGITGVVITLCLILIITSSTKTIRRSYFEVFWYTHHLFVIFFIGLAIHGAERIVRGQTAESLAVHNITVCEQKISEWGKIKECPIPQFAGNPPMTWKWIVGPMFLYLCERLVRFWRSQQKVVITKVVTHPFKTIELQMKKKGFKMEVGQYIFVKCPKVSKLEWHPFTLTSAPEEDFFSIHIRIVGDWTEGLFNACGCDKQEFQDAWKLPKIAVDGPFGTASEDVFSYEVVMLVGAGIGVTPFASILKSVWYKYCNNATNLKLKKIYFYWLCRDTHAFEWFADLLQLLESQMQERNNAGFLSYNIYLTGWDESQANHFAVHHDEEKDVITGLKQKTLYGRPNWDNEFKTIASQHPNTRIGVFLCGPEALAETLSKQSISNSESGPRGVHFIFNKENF
Sequence of NADPH oxidase 4 (Homo sapiens) (Q9NPH5 whole entry, looked up): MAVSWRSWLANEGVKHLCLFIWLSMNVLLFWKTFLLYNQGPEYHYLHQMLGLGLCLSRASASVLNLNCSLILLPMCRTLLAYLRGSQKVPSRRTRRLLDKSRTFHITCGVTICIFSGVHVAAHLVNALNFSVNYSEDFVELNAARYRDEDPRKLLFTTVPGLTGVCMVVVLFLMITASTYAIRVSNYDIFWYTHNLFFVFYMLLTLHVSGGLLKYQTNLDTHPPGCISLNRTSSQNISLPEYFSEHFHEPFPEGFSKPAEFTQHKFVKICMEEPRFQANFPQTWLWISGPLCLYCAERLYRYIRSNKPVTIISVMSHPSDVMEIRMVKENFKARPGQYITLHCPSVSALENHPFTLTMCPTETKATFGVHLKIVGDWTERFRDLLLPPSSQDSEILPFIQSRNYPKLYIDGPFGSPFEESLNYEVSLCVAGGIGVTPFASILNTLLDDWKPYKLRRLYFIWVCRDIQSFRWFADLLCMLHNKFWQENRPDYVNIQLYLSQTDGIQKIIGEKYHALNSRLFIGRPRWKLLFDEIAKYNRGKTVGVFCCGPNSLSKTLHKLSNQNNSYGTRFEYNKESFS

For `COCCOC(=O)N1C(=O)[C@@]2(c3cc(C#CC4=CCCCC4)ccc31)[C@H](C(N)=O)[C@H]1C(=O)O[C@H](c3ccccc3)[C@H](c3ccccc3)N1[C@@H]2c1ccccc1OCCO`, the composite z-score amounted to 0.183 in [1]; 0.483 in [6]; 0.147 in assay [7]; 0.38 with Torsin-1A (Homo sapiens) [8]; 1.41 with Torsin-1A (Homo sapiens) [9]; 1.08 in assay [10]. Also, the composite z-score in assay [12] is 0.199. Besides, the z-score in assay [2] was -6.52 (inactive); in assay [3], -0.413 (inactive); in assay [4], -0.333 (inactive); in [5] it was -0.855 (inactive); in assay [11], -0.172 (inactive); in assay [13], 3.63 (inactive). The z-score in assay [14] was 2.55 (inactive); in [15] it was 0.629 (inactive); in assay [16] it was 2.15 (inactive); in [17] it was -0.332; in [18] it was 2.16 (inactive); in assay [19] it was 0.932 (inactive). The molecule also registered a z-score in assay [20] of 1.42.
On to `CCCCCCCCCCC(O)C1C=CC2C(=O)N(C)C(=O)C2N1Nc1ccc([N+](=O)[O-])cc1[N+](=O)[O-]` (stereo not given), for which the composite z-score in [1] was 0.218; in assay [6], 1.12; in assay [7], 0.211; with Torsin-1A (Homo sapiens) [8], -0.257; with Torsin-1A (Homo sapiens) [9] it was 0.565; in assay [10], -0.412. Besides, the composite z-score in assay [12] was 0.407. The z-score in assay [2] was -0.646 (inactive); in assay [3], 0.322 (inactive); in assay [4] it was 0.44 (inactive); in assay [5] it was 0.932 (inactive); in [11], -1.97 (inactive); in [13] it was 13.8 (active). In addition, the z-score in assay [14] was 4.31 (inactive); in assay [15], -0.607 (inactive); in [16] it was 2.59 (inactive); in [17] it was -0.506; in assay [18] it was 0.402 (inactive); in assay [19] it was 0.328 (inactive). In addition, the z-score in assay [20] was -0.414.
Regarding `CC(C)C(=C=CC[C@H](O)c1cccc(OCCO)c1)C[C@H](O)c1cc(Cl)cc(Cl)c1O`, the composite z-score in [1] is 0.255; in assay [6], 0.092; in assay [7] it was -0.116; with Torsin-1A (Homo sapiens) [8], 0.605; in the assay with Torsin-1A (Homo sapiens) [9], -0.356; in assay [10] it was 1.95. Also, the composite z-score in assay [12] was determined as 0.0999. Further, the z-score in assay [2] is -0.254 (inactive); in [3] it was -1.02 (inactive); in [4] it was 5.53 (inactive); in assay [5], 0.813 (inactive); in assay [11], 0.321 (inactive); in assay [13] it was 14.5 (active). Also, the z-score in assay [14] is 2.25 (inactive); in assay [15], 0.667 (inactive); in [16] it was 0.847 (inactive); in [17], 1.53; in [18], -1.01 (inactive); in assay [19] it was -0.881 (inactive). The z-score in assay [20] is -1.83.
With `Cc1ccc(S[C@]2(C(=O)NCC(F)(F)F)CC(=O)N(Cc3ccccc3)[C@@H]2c2ccc(CO)cc2I)cc1`, the composite z-score is 0.0543 in [1]; -0.119 in assay [6]; 0.0228 in [7]; -0.565 with Torsin-1A (Homo sapiens) [8]; -0.49 with Torsin-1A (Homo sapiens) [9]; 0.237 in assay [10]. The composite z-score in assay [12] came out at 0.0355. Also, the z-score is -1.22 (inactive) in assay [2]; 0.479 (inactive) in [3]; -0.581 (inactive) in [4]; 1.83 (inactive) in assay [5]; -0.764 (inactive) in assay [11]; 4.23 (inactive) in [13]. Besides, the z-score in [14] was 0.283 (inactive); in assay [15] it was 0.173 (inactive); in assay [16] it was 0.279 (inactive); in assay [17] it was -0.404; in assay [18], 1.22 (inactive); in assay [19] it was -1.33 (inactive). In assay [20], this molecule returned a z-score of 0.776.
